# Data as given in article PMC4552634, “A New Set of Chemical Starting Points with Plasmodium falciparum Transmission-Blocking Potential for Antimalarial Drug Discovery” (PLoS ONE, 2015).
# About 3,200 (25%) of roughly 13,000 compounds showed an effect of 50% or more. The list shows a part of the results.
# Test system: P. falciparum stage V gametocytes
# Design: BacTiter-Glo ATP luminescence viability of purified stage V gametocytes in 384-well plates, per cent inhibition versus DMSO
# Conditions: 48 h, 5 µM; inhibitor
row,Structure (SMILES),% Inhibition [%]
1,COc1ccc(CC(=O)Nc2ccc(Nc3nc(C)cc(N(C)C)n3)cc2)cc1 [TCMDC-124973],14.2
2,OC(CNCc1ccccc1Oc1ccccc1)c1cc(Br)cs1 (stereo not drawn) [TCMDC-141369],34.47
3,CCc1cc2c(cc1CC)CC(NC[C@@H](O)c1ccc(O)c3[nH]c(=O)ccc13)C2 [TCMDC-138894],-46.2
4,CN(CCN1CCC(c2c[nH]c3ccccc23)CC1)C(=O)OCCCCCNC(=O)/C=C/c1ccc(Cl)c(Cl)c1 [TCMDC-139374],-36.9
5,Cc1[nH]c(C)c(-c2ccc(Oc3ccc(Cl)cc3)cc2)c(=O)c1C [TCMDC-137378],85.12
6,C[C@H](Cc1ccc(S(=O)(=O)c2ccc(C[C@@H](C)NC[C@H](O)c3cccc(Cl)c3)cc2)cc1)NC[C@H](O)c1cccc(Cl)c1 [TCMDC-131561],74.46
7,O=C(Nc1ccc2ccccc2c1)N(CCCn1ccnc1)Cc1csc(-c2ccc(CNCc3ccccc3)cc2)n1 [TCMDC-141798],15.32
8,Cc1[nH]c(C)c(-c2ccc(OCc3ccc(F)cc3)cc2)c(=O)c1Cl [TCMDC-132415],7.51
9,c1ccc(C2CCN(Cc3ccc(-c4c[nH]c5nc(NC6CCCC6)ncc45)cc3)CC2)cc1 [TCMDC-133772],-64.75
10,O=C(O)C(F)(F)F.OC1CCCN(Cc2ccc(-c3ccc(-c4nc5cc(F)ccc5[nH]4)cc3)cc2)C1 (stereo not drawn) [TCMDC-133833],-10.21
11,CN1CCC(NCc2ccc(-c3ccc(Cl)cc3)cc2)CC1 [TCMDC-141355],54.41
12,O=C(/C=C/c1ccc(Cl)c(Cl)c1)NCCCCCN1CCCC(CNC(=O)c2sc3ccccc3c2Cl)C1 (stereo not drawn) [TCMDC-139583],81.46
13,Cc1cc(=O)c(-c2ccc(Oc3ccc(OC(F)(F)F)cc3)cc2)c(C)[nH]1 [TCMDC-137390],34.7
14,COc1ccc2nccc([C@@H](O)CN3CCC(NCCOc4ccccc4C(F)(F)F)CC3)c2c1 [TCMDC-140713],37.87
15,CN(C)CCC(O)C=C(c1ccc(Cl)cc1)c1ccc(Cl)cc1 (stereo not drawn) [TCMDC-132094],12.81
16,O=C(N[C@@H](Cc1ccccc1)[C@H](O)CNC1CCc2ccccc2C1)c1cc(C2CCCC2)cc(N2CCCC2=O)c1 (stereo partly drawn) [TCMDC-134647],-1.727
17,CC(C)(NCc1ccc(OC(F)(F)F)cc1)c1nc(-c2ccc(Cl)c(O)c2)c(-c2ccncc2)[nH]1 [TCMDC-140709],-27.3

row,Structure (SMILES),% Inhibition [%]
1,COCCNCc1ccc(-c2ccc(CN(C(=O)NC3CCCCC3)C3CCN(Cc4ccccc4)CC3)cc2)cc1 [TCMDC-140637],95.07
2,CCN(CC)CCCC(C)Nc1cc(C)nc2cc(Cl)ccc12 (stereo not drawn) [TCMDC-124246],33.92
3,CN(C)CCn1c(=N)n(CC(O)c2ccc(Cl)c(Cl)c2)c2ccccc21 (stereo not drawn) [TCMDC-125810],59.92
4,Oc1cccc2c1CC(NCc1ccccc1)CC2 (stereo not drawn) [TCMDC-137987],8.096
5,CC(C)(C)c1ccc(N2C(N)=NC(N)=NC2(C)C)cc1Cl [TCMDC-137710],44.95
6,Cn1c(NCc2cc(F)cc3c2OCOC3)nc2cc(Nc3ccnc(Nc4cccc(CS(C)(=O)=O)c4)n3)ccc21 [TCMDC-134151],-2.358
7,COc1ccc(-c2nc3cccnc3n2CC(=O)Nc2c(C)cc(C)cc2C)c(OC)c1 [TCMDC-135284],61.51
8,O=C(c1cc(C(=O)NCc2ccc(Cl)cc2)c(=O)n(Cc2ccc(Cl)cc2)c1)c1cc(Cl)ccc1O [TCMDC-124339],-61.86
9,COc1ccc2nccc([C@@H](O)CN3CCC(NC(=O)C(c4cc5ccccc5s4)N4CCN(c5ccccc5OC)CC4)CC3)c2c1 (stereo partly drawn) [TCMDC-140998],-1.294
10,O=C(NCC1COc2ccccc2O1)c1cnc2c(c1)nc(-c1cnc(-c3ccccc3)[nH]1)n2CCSCc1c(F)cccc1Cl (stereo not drawn) [TCMDC-139692],12.96
11,COc1ccc(C(=O)N2CCC3(CC2)C(=O)N(CC(=O)NCC2CCCCC2)CN3c2ccccc2)c(OC)c1 [TCMDC-125170],-47.66
12,Cc1ccc(NC(=O)c2ccc(CN3CCCN(CC4CCCCC4)CC3)cc2)cc1C [TCMDC-136425],-18.57
13,CCc1ccc(CN2CCC(NC(=O)c3ccc(-c4ccc(N(C)C)cc4)s3)CC2)cc1 [TCMDC-134344],-78.7
14,CCCc1ccc(N2C(N)=NC(N)=NC2(C)C)cc1 [TCMDC-137706],5.239
15,O=C(CCN(Cc1ccco1)c1nc(-c2ccc(F)cc2)nc2ccccc12)NC1CC1 [TCMDC-124785],-4.08
16,O=C(Nc1cccc(-c2ccc(CN3CCCC3)cc2)c1)c1cccc(F)c1 [TCMDC-132647],5.119
